High-throughput results from PubChem.
Only some compounds are listed: those with a hit (about 12% of all), similar ones and a draw of the others.
PLK1 PBD block: blocks phosphopeptide binding to human PLK1 polo-box domain. Plk1 PBD binding of FITC phosphopeptide, fluorescence polarization. Potency, µM, for inactives: max response, negative = inhibition, usual class: inhibitors. hit rate 2.8% among 360,000; also: potency is read from the fitted curve at half-maximal effect; series mostly up to about 57 µM; % is scaled to controls: 0 for no effect and ±100 for the full control effect; nearly all actives have a fitted effect of over 65% in size
BAZ2B inh: BAZ2B (human) inhibition | Q9UIF8 | AlphaScreen BAZ2B-H3K14Ac peptide displacement | Potency, µM (top dose mostly 114 µM), for the others: at the highest dose activity change, negative = inhibition, hits mostly inhibitors | hit rate 4.4% among 360,000; also: potency is read from the fitted curve at half-maximal effect; % is scaled to controls: 0 for no effect and ±100 for the full control effect; nearly all actives have a fitted effect of over 60% in size
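AlphaScreen luminescence quantifies BAZ2B engagement of H3K14Ac peptide; the protein and biotinylated peptide are both at 50 nM final, buffer PBS pH 7.4 with 0.01% Tween-20, all steps at room temperature.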
JMJD2A Tudor inh: JMJD2A Tudor domain (human) inhibition | AlphaScreen JMJD2A-Tudor / H3K4me3 peptide binding | hit rate 4.4% among 390,000 | Potency, µM (top dose mostly 114 µM), inactives show at the highest dose activity change, negative = inhibition, most hits filed as inhibitors; also: potency is read from the fitted curve at half-maximal effect; % is scaled to controls: 0 for no effect and ±100 for the full control effect; nearly all actives have a fitted effect of over 50% in size
HP1b binding inh: inhibitors of HP1-beta chromodomain binding to methylated histone tails; P83916; AlphaScreen HP1-beta / biotin-H3K9me3 peptide binding; Potency, µM (series often up to 114 µM), for the others: at the top dose activity change, negative = inhibition, most hits filed as inhibitors; hit rate 0.56% among 390,000; AID 540317; also: potency is read from the fitted curve at half-maximal effect; nearly all actives have a fitted effect of over 70% in size
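HP1-beta protein (50 nM final) preincubated 30 min at room temperature with biotinylated H3(1-18)K9me3 peptide (50 nM) in PBS pH 7.4, 0.01% Tween-20, then compound added for 30 min. AlphaScreen streptavidin donor/nickel chelate acceptor beads (10 ug/mL final), 30 min dark, luminescence read.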
PI5P4K alpha inh: inhibitors of human PI5P4K alpha; PI5P4Kalpha enzyme, ADP-Glo luminescence, 60 min; hits give low values; hit rate 1.2% among 330,000; max response, %; AID 652105; active = max response of -50% or lower; inconclusive = between -30% and -50%; inactive = -30% or higher; also: value at the top dose of about 77 µM; % is scaled to controls: 0 for no effect and ±100 for the full control effect
Target sequence (P48426 whole entry, looked up): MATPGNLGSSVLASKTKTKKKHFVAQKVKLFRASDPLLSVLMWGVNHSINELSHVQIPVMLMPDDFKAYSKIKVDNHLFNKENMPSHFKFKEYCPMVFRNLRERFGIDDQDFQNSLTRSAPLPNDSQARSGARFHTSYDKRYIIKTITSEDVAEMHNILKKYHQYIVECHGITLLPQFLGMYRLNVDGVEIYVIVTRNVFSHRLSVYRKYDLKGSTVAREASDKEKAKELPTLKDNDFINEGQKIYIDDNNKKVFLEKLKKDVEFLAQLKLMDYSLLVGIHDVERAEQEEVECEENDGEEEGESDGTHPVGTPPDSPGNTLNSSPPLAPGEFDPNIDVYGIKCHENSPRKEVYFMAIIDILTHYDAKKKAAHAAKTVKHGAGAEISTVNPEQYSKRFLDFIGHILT
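qHTS, 1536-well: enzyme/substrate mix, compound by pin tool, 5 microM ATP final; RT 60 min; ADP-Glo reagents 1 (45 min) then 2 (30 min); luminescence.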
G9a inh: blocks human histone lysine methyltransferase G9a | AID 504332 | Q96KQ7 | G9a H3K9 monomethylation, AlphaScreen, 2 h | Potency, µM (doses to about 102 µM), for inactives: at the top dose activity, negative = inhibition, hits mostly inhibitors | hit rate 8.8% among 350,000; also: potency is read from the fitted curve at half-maximal effect; % is scaled to controls: 0 for no effect and ±100 for the full control effect; nearly all actives have a fitted effect of over 75% in size
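Chemiluminescent proximity detection of H3K9 monomethylation, read after 10 min bead incubation in the dark. Reaction: 20 nM G9a, 500 nM biotin-H3K9 peptide, 20 uM SAM cofactor, 2 h, room temperature, following 15 min enzyme-compound preincubation.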
Starred values were filed as active, the others as inactive; ? = inconclusive; . = no result shown; [ ] = another dose, or the depositor's remark. Unless noted, calls follow the shape of the dose curve; as a rule, active = well fitted curve in the direction sought with a large enough effect; inconclusive = small, poorly fitted or top-dose-only effect, or another doubt; inactive = no such curve, though single readings can be large; an effect the other way counts as inactive or inconclusive.

SMILES | PLK1 PBD block | BAZ2B inh | JMJD2A Tudor inh | HP1b binding inh | PI5P4K alpha inh | G9a inh
CCN(CC)c1ccc(/C=N/N2CCN(Cc3ccccc3)CC2)c(O)c1 | 0.7% | 12.6µM* | 14.1µM* | -77.0% | 12.6 | ?
Cc1cc(C)nc(Nc2nc(=O)c3ccccc3s2)n1 | -16.7% | -3.9% | -9.8% | 16.7% | 3.0 | 39.8µM*
COc1ccc(CN2CCN(Cc3ccccc3F)CC2)cc1OC | -0.4% | 35.5µM* | 5.62µM* | ? | 9.7 | 8.91µM*
CC(=O)Nc1ccc(SCC(CC(C)C)N2CCN(C)CCC2=O)cc1 (stereo not drawn) | . | . | -7.6% | 33.8% | . | .
COc1ccc(C(CNC(=O)C(CCSC)NC(=O)c2ccccc2Cl)N2CCOCC2)cc1 (stereo not drawn) | -1.4% | -5.8% | -6.2% | 33.4% | 6.2 | 1.8%
Cn1c(=O)cc(SCC(=O)N2CCN(c3ccccc3F)CC2)c2ccc(Cl)cc21 | . | . | -19.7% | 18.8% | . | ?
COc1ccccc1/C=C/C=N/NC(=O)CCC1C(=O)NN=C1C (stereo not drawn) | 26.7µM* | 3.3% | -35.1% | 8.7% | -9.4 | -1.2%
CN1CCc2c(sc(NC(=O)Cc3ccccc3)c2C#N)C1 | ? | -10.2% | -16.9% | 4.0% | -8.0 | 44.7µM*
CCOC(=O)C(C)NC(=O)c1c2c(nc3ccccc13)C(=O)N(C1CCCCC1)C2 (stereo not drawn) | . | -11.8% | -15.7% | 38.5% | . | 2.4%[59 µM]
COc1cc(C(C)=O)ccc1OCCN1CCC(Cc2ccccc2)CC1 | -8.6% | 31.6µM* | 1.58µM* | 44.7µM* | -1.8 | ?
CNC(=S)Nc1cccc(Cl)c1C | -13.8% | -16.4% | -15.4% | 36.1% | -2.3 | -0.9%
Cc1ccc(NC(=O)CS(=O)CC(=O)N(c2ccc(C)cc2)C(C)C(=O)NC2CCCCC2)cc1 (stereo not drawn) | -6.4% | 16.0% | -3.2% | 41.1% | 5.8 | 17.8µM*
O=C(Cn1cnnn1)NCc1ccccc1 | -6.4% | -3.4% | -12.1% | -15.8% | -0.3 | -13.4%
COc1ccc(C)cc1S(=O)(=O)N1c2ccc(C)cc2C2CN(C)CCC21 (stereo not drawn) | -15.9% | 6.6% | -28.2% | -11.8% | -6.4 | ?
C=C(C)C1CC=C(CN2CC(C)OC(C)C2)CC1 (stereo not drawn) | 0.4% | ? | 3.98µM* | ? | -5.0 | 7.94µM*
CCSC1=NC2(CCCCC2)Nc2sc3c(c21)CCCC3 | 13.4µM* | ? | 22.4µM* | ? | -26.4 | 4.47µM*
N#Cc1c(N)n(-c2ccccc2)c(=O)c2cc([N+](=O)[O-])ccc12 | -14.8% | 3.8% | -5.8% | -35.3% | 8.5 | .
S=c1[nH]nc(-c2cc(-c3ccccc3)n[nH]2)n1/N=C/c1c(Cl)cccc1Cl | ? | 79.4µM* | 44.7µM* | 6.1% | ? | 3.98µM*
Clc1ccccc1C1Nc2cccc3cccc(c23)N1 | -17.8% | 70.8µM* | ? | ? | -22.2 | .
O=C(Nc1ccc([N+](=O)[O-])cc1Cl)c1cc(Cl)cc(Cl)c1O | . | . | 44.7µM* | -28.5% | . | .
O=C(/C=C/c1ccc2c(c1)OCO2)Nc1ccc(Cl)cn1 | -13.8% | . | -7.2% | 29.3% | 4.3 | 10.8%
CC1(C)CC(=O)C(/C=N/c2ncccc2C(=O)O)=C(O)C1 | -11.0% | 6.2% | 0.0% | 44.2% | -2.9 | 50.1µM*
COc1cccc(C(=O)NCCS(=O)(=O)N2CCOCC2)c1 | -1.6% | -5.0% | -5.0% | 12.9% | 3.6 | 22.4µM*
